Compound activity (PubChem BioAssay)
Hits are enriched below; roughly 12% of the tested compounds scored in any of these assays.
NS1 inh: blocks influenza NS1 protein function | AID 2326 | Potency, µM (top dose mostly 46.1 µM), without a hit: at the top dose activity, positive = more growth | 0.4% of 270,000 active; also: potency is read from the fitted curve at half-maximal effect; actives are rising curves; nearly all actives have a fitted effect of over 50% in size
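S. cerevisiae expressing influenza A NS1, grown in glucose, washed, then diluted 1:100 into pH 6.0 -URA galactose medium with 23 nl compound. Growth recovery read as OD600; NS1-free strain serves as control.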
Shiga inhibitor: Shiga toxin inhibition; Vero cells, Shiga toxin protein synthesis inhibition reporter; inhibition, % at 38.7 µM; 9.2% of 290,000 active; AID 2315; in the data active = inhibition mostly above about 28%, no sharp cut-off; inactive = mostly below about 43%; also: 0% is about no effect
CHX counter: affects cycloheximide protein synthesis inhibition readout, counter-screen; AID 2314; 12% of 300,000 active; max response, %; cell reporter, cycloheximide protein synthesis inhibition counterscreen; in the data active = max response mostly above about 13%, no sharp cut-off; inactive = mostly below about 14%; also: read at 38.3 µM for the half of the compounds with a filed dose; 0% is about no effect
SARS PLP yeast: blocks SARS-CoV papain-like protease in a yeast assay | S. cerevisiae expressing SARS-CoV PLpro, growth rescue | Potency, µM (series often up to 32.9 µM), inactives show at the highest dose activity, positive = growth rescue, most hits filed as activators | 0.19% of 330,000 active; also: potency is read from the fitted curve at half-maximal effect; 0% is about no effect; nearly all actives have a fitted effect of over 55% in size
* hit, by the source's call. Unless noted, calls follow the shape of the full dose curve.

For COC(=O)C1=C[C@@H](C(=O)OC)C2C3=C(C(=O)[C@]2(C)NC(=O)c2ccccc2)[C@H](C)n2c(=O)n(C)c(=O)n2[C@@H]3C1 (some centres undefined) the results were Shiga inhibitor -4 and CHX counter -3.
`COCCCNC(=O)/C(C#N)=C1\N=C(NC(=O)c2cccs2)c2ccccc21` gave NS1 inh -3%, Shiga inhibitor 6, CHX counter 18* and SARS PLP yeast 0%.
For FC(F)(F)c1nnc2c(Sc3ccccc3)nc3ccccc3n12 the results were NS1 inh 3%, Shiga inhibitor -26, CHX counter 28* and SARS PLP yeast 0%.
`Cc1cccc(NC(=O)COC(=O)c2ccc3c(c2)OCO3)c1C` gave NS1 inh 1%, Shiga inhibitor 5, CHX counter -5 and SARS PLP yeast -1%.
Screening CC1CC(C)CN(C(=O)CN2C(=O)NC3(CCCCCC3)C2=O)C1 (centres undefined) returned SARS PLP yeast 1%.
For COc1ccc(C)c(NC(=O)NCCc2cnc[nH]2)c1 the results were NS1 inh -5%, Shiga inhibitor -4, CHX counter 2 and SARS PLP yeast -12%.
N#C/C(=N\Nc1ccc(Cl)cc1)C(=O)c1ccsc1 was read as NS1 inh -55%, Shiga inhibitor 53*, CHX counter 31* and SARS PLP yeast -5%.
Screening COc1ccc(C(=O)NC2CCCc3c2cnn3-c2ccccc2F)cc1OC (centres undefined) returned NS1 inh 7%, Shiga inhibitor 1, CHX counter -3 and SARS PLP yeast -3%.
O=C(CSc1nccn1Cc1ccccc1)NC1CCCC1 was read as NS1 inh 5%, Shiga inhibitor 18, CHX counter 25* and SARS PLP yeast 13µM*.
COc1ccccc1N=c1oc2c(OC)cccc2cc1C(=O)NCc1ccco1 was read as NS1 inh 9%, Shiga inhibitor 115*, CHX counter 48* and SARS PLP yeast 11%.
CCCn1nnc(NC(=O)c2ccc([N+](=O)[O-])cc2Cl)n1 was read as NS1 inh 1%, Shiga inhibitor 62*, CHX counter 24* and SARS PLP yeast -1%.
For O=C(Nc1ccc(S(=O)(=O)N2CCCC2)cc1)C1CCCCC1 the results were NS1 inh 5%, Shiga inhibitor 1, CHX counter -3 and SARS PLP yeast -1%.
For O=C(NC1CC(=O)N(c2ccccc2)C1)C(=O)c1c[nH]c2ccccc12 (centres undefined) the results were SARS PLP yeast -1%.
`Cc1ccccc1C(=O)Nc1nnc(S(=O)(=O)N2CCCCCC2)s1` gave NS1 inh -9%, Shiga inhibitor -5, CHX counter 1 and SARS PLP yeast 11%.
`CNC(=O)COC(=O)c1ccc(-c2nc3ccccc3s2)s1` gave NS1 inh -3%, Shiga inhibitor 53*, CHX counter 29* and SARS PLP yeast 12%.
For CCn1ncc(C2=NOC(C(=O)Nc3cccnc3)C2)c1C (centres undefined) the results were NS1 inh 7%, Shiga inhibitor 13, CHX counter 19* and SARS PLP yeast 14%.
For COc1cc(OC)cc(-c2nnc(SCc3cccnc3)o2)c1 the results were NS1 inh -87%, Shiga inhibitor 12, CHX counter 17* and SARS PLP yeast 9%.
`Cc1nn2c(N)c(C#N)cnc2c1-c1ccc(Cl)cc1` gave NS1 inh -8%, Shiga inhibitor -16, CHX counter 29 and SARS PLP yeast -7%.
`C[C@H](CO)N1C[C@H](C)[C@@H](CN(C)Cc2ccncc2)Oc2c(cccc2N(C)C)C1=O` gave SARS PLP yeast -20%.
Cc1ccc(-c2csc(N(CCO)CCCn3c(C(F)(F)F)nc4ccccc43)n2)cc1 was read as NS1 inh 11%, Shiga inhibitor 14, CHX counter 13 and SARS PLP yeast -3%.
Screening O=C(Cn1c(-c2cncs2)nc2ccccc21)NCCc1ccccc1 returned NS1 inh -62%, Shiga inhibitor 13, CHX counter -3 and SARS PLP yeast inconclusive.
For COc1ccccc1C/C(N)=N/OC(=O)c1ccc2c(c1)OCO2 the results were Shiga inhibitor 105*, CHX counter 44* and SARS PLP yeast -31%.
For Nc1nc(Sc2c([N+](=O)[O-])cc(C(F)(F)F)cc2[N+](=O)[O-])n[nH]1 the results were NS1 inh 3%, Shiga inhibitor 48*, CHX counter 11 and SARS PLP yeast 1%.
For CCOc1ccccc1NC(=O)CCc1nnc2ccc(N3CCC4(CC3)OCCO4)nn12 the results were NS1 inh 22%, Shiga inhibitor -5, CHX counter -4 and SARS PLP yeast 20%.
For CCc1ccc(C(=O)NNc2ccc(C)c(Cl)c2)cc1 the results were NS1 inh -76%, Shiga inhibitor 10, CHX counter 9.9* and SARS PLP yeast -4%.
Screening Cc1ccc(C(=O)Nc2cccc(O)c2)cc1S(=O)(=O)N1CCCCCC1 returned NS1 inh 10%, Shiga inhibitor 61*, CHX counter 54* and SARS PLP yeast 2%.
O=C(Nc1nc(=O)c2ccccc2s1)c1ccc(Cl)cc1 was read as NS1 inh 26%, Shiga inhibitor 34, CHX counter 19* and SARS PLP yeast -1%.
`Cc1c(NS(=O)(=O)c2cccs2)cccc1-c1nc2cccnc2s1` gave NS1 inh -11%, Shiga inhibitor 22, CHX counter 24* and SARS PLP yeast 4%.
For O=C(NCCc1ccccc1F)C1CCCN1S(=O)(=O)c1ccc2ccccc2c1 (centres undefined) the results were NS1 inh -6%, Shiga inhibitor 34, CHX counter 21* and SARS PLP yeast -32%.
For CCCCn1c(SCc2nc3ccccc3s2)nc2ccccc2c1=O the results were NS1 inh 6%, Shiga inhibitor -10, CHX counter -3 and SARS PLP yeast -14%.
For CCCc1nc2c(c(=O)c3ccccc3n2C)c(=O)n1-c1ccc(F)cc1 the results were NS1 inh -2%, Shiga inhibitor 15, CHX counter -2 and SARS PLP yeast 0%.
For Nc1ccccc1Nc1ccccc1 the results were NS1 inh -57%, Shiga inhibitor -2, CHX counter -4 and SARS PLP yeast -7%.
Screening CCc1nc(SCc2ccc(OCC(C)C)cc2)n[nH]1 returned NS1 inh -141%, Shiga inhibitor 58*, CHX counter 32* and SARS PLP yeast -16%.
For C=CCOc1c(Br)cc(CNn2c(C)n[nH]c2=S)cc1OC the results were NS1 inh 27%, Shiga inhibitor -3, CHX counter -1 and SARS PLP yeast 3%.
O=C(COC(=O)/C=C/c1ccc([N+](=O)[O-])cc1)Nc1ccc2[nH]c(=O)[nH]c2c1 was read as SARS PLP yeast 4%.
Screening Cc1ccsc1/C=C(\CC(=O)O)c1nc2ccccc2o1 returned NS1 inh -64%, Shiga inhibitor 51*, CHX counter 22* and SARS PLP yeast -9%.
Screening COc1cc(OC)c(C(=O)Nc2cccc(C(C)=O)c2)cc1OC returned NS1 inh 2%, Shiga inhibitor 25, CHX counter 19* and SARS PLP yeast -7%.
Clc1ccc(CSc2cc3c(nn2)-c2ccccc2CC3)cc1 was read as NS1 inh -6%, Shiga inhibitor 50, CHX counter 15* and SARS PLP yeast -2%.
CCOC(=O)c1c(C)nc2c(C)cccn12 was read as NS1 inh -31%, Shiga inhibitor 24, CHX counter 5 and SARS PLP yeast -9%.
